Experimental data taken from PubChem BioAssay (NCI).
Compounds without any hit were thinned out: in the full panel of roughly 79,000, 15% have a hit. Active and inactive are the calls of the source. No stated cut-off is given here; in the data, active means growth inhibition above about 70%; inactive means the rest.

What was measured:
[1] = NCI Yeast Anticancer Drug Screen. Data for the wt1 strain (AID 149);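 further: 0% = growth of vehicle-treated wt1 cultures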; conditions: S. cerevisiae wt1 strain (SPY 50644) growth inhibition, active compounds read high
In short: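 Vehicle-normalised growth inhibition; strain wt1; compound exposure.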

[2] = NCI Yeast Anticancer Drug Screen. Data for the rad50EPP+ strain (AID 151);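 further: 0% = growth of vehicle-treated control cultures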; conditions: S. cerevisiae rad50 mutant strain, active compounds read high
In short: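 One strain with a rad50 alteration (rad50EPP+) was compound-treated, its growth then compared to that of vehicle controls.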

[3] = NCI Yeast Anticancer Drug Screen. Data for the mgt1 strain (AID 153); conditions: S. cerevisiae mgt1 mutant growth inhibition, active compounds read high
In short: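 After exposure of the mgt1 yeast mutant to compound, growth was measured and reported as inhibition compared with vehicle controls.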

[4] = NCI Yeast Anticancer Drug Screen. Data for the rad50 strain (AID 155);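 further: 0% = growth of vehicle-only cultures of the same strain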; conditions: S. cerevisiae rad50 strain growth inhibition, active compounds read high
In short: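 A DNA repair-deficient yeast mutant serves as the test organism; compound-induced growth inhibition is calculated against vehicle-treated cells.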

[5] = NCI Yeast Anticancer Drug Screen. Data for the mec2-1 strain (AID 157); conditions: S. cerevisiae mec2-1 strain, active compounds read high
In short: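 Test agents were screened against the mec2-1 yeast strain, with defined DNA repair or cell cycle alteration. Growth was scored as inhibition against vehicle-only controls.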

[6] = NCI Yeast Anticancer Drug Screen. Data for the rad14 strain (AID 159);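 further: 0% = growth of vehicle-treated control cultures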; conditions: S. cerevisiae rad14 strain growth inhibition, active compounds read high
In short: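 Vehicle-treated cultures served as the baseline for growth inhibition of a DNA repair-mutant yeast strain exposed to each compound.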

[7] = NCI Yeast Anticancer Drug Screen. Data for the sgs1 mgt1 strain (AID 161);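 further: 0% = growth of cultures given vehicle only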; conditions: S. cerevisiae sgs1 mgt1 strain, active compounds read high
In short: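 Mutant yeast exposed to compound; growth scored against vehicle-only wells.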

[8] = NCI Yeast Anticancer Drug Screen. Data for the CLN2oe strain (AID 163);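 further: 0% = growth of vehicle-only control cultures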; conditions: S. cerevisiae CLN2oe strain, active compounds read high
In short: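 Here, growth inhibition in a cell-cycle-altered yeast strain after compound exposure was quantified against vehicle control growth.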

[9] = NCI Yeast Anticancer Drug Screen. Data for the cln2 rad14 strain (AID 165);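 further: 0% = growth equal to vehicle treated cultures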; conditions: S. cerevisiae cln2 rad14 strain, active compounds read high
In short: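 Growth of compound-exposed yeast (cln2 rad14 genotype) measured and expressed as inhibition relative to vehicle.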

[10] = NCI Yeast Anticancer Drug Screen. Data for the bub3 strain (AID 167); conditions: S. cerevisiae bub3 mutant strain, active compounds read high
In short: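 Inhibition values come from growth of compound-treated mutant yeast normalised to vehicle-treated controls.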

[11] = NCI Yeast Anticancer Drug Screen. Data for the wt2 strain (AID 169);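 further: 0% = growth of vehicle-treated yeast cultures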; conditions: S. cerevisiae wt2 strain growth inhibition, active compounds read high
In short: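 Genetically defined yeast strains from a DNA-repair/cell-cycle panel were used. Compound-exposed yeast growth was measured, and the inhibition was calculated relative to vehicle treatment.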

[12] = NCI Yeast Anticancer Drug Screen. Data for the mlh1 strain (AID 171);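 further: 0% = growth of vehicle-treated control cultures of the same strain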; conditions: S. cerevisiae mlh1 strain growth inhibition, active compounds read high
In short: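 Here the genetically defined yeast mutant is grown with each compound, and the extent to which its growth falls below that of vehicle-exposed cells is reported.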

[13] = NCI Yeast Anticancer Drug Screen. Data for the sgs1 strain (AID 173);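 further: 0% = growth of vehicle-only control cultures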; conditions: S. cerevisiae sgs1 mutant, active compounds read high
In short: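 Relative growth inhibition, referenced to vehicle, was determined in a yeast strain with a defined alteration affecting DNA damage repair or cell cycle control after compound exposure.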

[14] = NCI Yeast Anticancer Drug Screen. Data for the mlh1 rad18 strain (AID 175); conditions: S. cerevisiae mlh1 rad18 strain growth inhibition, active compounds read high
In short: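 In this whole-cell yeast screen, a strain with altered DNA damage repair is challenged with compound, and its growth is measured against matched vehicle-treated controls.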

[15] = at 5.0 µM (retest, dose inferred, filed as 0.5)
[16] = at 50.0 µM (retest, dose inferred, filed as 5.0)

Measured: growth inhibition

Cc1cccc(N2CCN(C(=O)/C(=C/c3ccccc3)NC(=O)c3ccccc3)CC2)c1
inactive: [1]; at 1.2 µM -3% | [1]; at 3.7 µM -1% | [1]; at 11.0 µM -2% | [1]; at 33.0 µM 24% | [1]; at 100.0 µM 31% | [2]; at 1.2 µM 2% | [2]; at 3.7 µM 0% | [2]; at 11.0 µM 0% | [2]; at 33.0 µM 2% | [2]; at 100.0 µM -9% | [3]; at 1.2 µM -4% | [3]; at 3.7 µM -4% | [3]; at 11.0 µM 0% | [3]; at 33.0 µM 44% | [3]; at 100.0 µM 54% | [4]; at 1.2 µM -4% | [4]; at 3.7 µM -48% | [4]; [15] -1% | [4]; at 11.0 µM 29% | [4]; at 33.0 µM 59% | [4]; [16] 48% | [4]; at 50.0 µM 12.3% | [4]; at 100.0 µM 68% | [5]; at 1.2 µM -1% | [5]; at 3.7 µM 0% | [5]; [15] -3% | [5]; at 11.0 µM 8% | [5]; at 33.0 µM 36% | [5]; [16] -26% | [5]; at 50.0 µM 2.95% | [5]; at 100.0 µM 43% | [6]; at 1.2 µM -4% | [6]; at 3.7 µM -6% | [6]; at 11.0 µM 0% | [6]; at 33.0 µM 28% | [6]; at 100.0 µM 35% | [7]; [15] 0% | [7]; [16] 56% | [7]; at 50.0 µM -13.3% | [8]; at 1.2 µM -6% | [8]; at 3.7 µM -6% | [8]; at 11.0 µM 3% | [8]; at 33.0 µM 38% | [8]; at 100.0 µM 33% | [9]; [15] -5% | [9]; [16] 35% | [9]; at 50.0 µM -12.5% | [10]; at 1.2 µM -3% | [10]; at 3.7 µM -1% | [10]; [15] -41% | [10]; at 11.0 µM 5% | [10]; at 33.0 µM 41% | [10]; [16] 38% | [10]; at 50.0 µM 10.1% | [10]; at 100.0 µM 38% | [11]; at 1.2 µM -2% | [11]; at 3.7 µM 6% | [11]; at 11.0 µM 1% | [11]; at 33.0 µM 38% | [11]; at 100.0 µM 46% | [12]; at 1.2 µM -1% | [12]; at 3.7 µM -2% | [12]; at 11.0 µM 4% | [12]; at 33.0 µM 41% | [12]; at 100.0 µM 48% | [13]; at 1.2 µM -2% | [13]; at 3.7 µM 2% | [13]; at 11.0 µM 16% | [13]; at 33.0 µM 53% | [13]; at 100.0 µM 59% | [14]; [15] 1% | [14]; [16] 64% | [14]; at 50.0 µM 25.9%

O=Cc1ccccc1B(O)O
inactive: [1]; at 1.2 µM -3% | [1]; at 3.7 µM -1% | [1]; at 11.0 µM 66% | [2]; at 1.2 µM 43% | [3]; at 1.2 µM 0% | [3]; at 3.7 µM 2% | [4]; at 1.2 µM 31% | [4]; [15] 48% | [5]; at 1.2 µM 2% | [5]; at 3.7 µM 25% | [5]; [15] -25% | [6]; at 1.2 µM 3% | [6]; at 3.7 µM 13% | [7]; [15] -25% | [8]; at 1.2 µM -4% | [8]; at 3.7 µM 11% | [9]; [15] -52% | [10]; at 1.2 µM -14% | [10]; at 3.7 µM -8% | [10]; [15] -83% | [11]; at 1.2 µM 0% | [11]; at 3.7 µM 1% | [12]; at 1.2 µM 8% | [12]; at 3.7 µM 14% | [13]; at 1.2 µM 18% | [13]; at 3.7 µM 66% | [14]; [15] -48%
active: [1]; at 33.0 µM 99% | [1]; at 100.0 µM 99% | [2]; at 3.7 µM 79% | [2]; at 11.0 µM 94% | [2]; at 33.0 µM 97% | [2]; at 100.0 µM 99% | [3]; at 11.0 µM 76% | [3]; at 33.0 µM 99% | [3]; at 100.0 µM 99% | [4]; at 3.7 µM 79% | [4]; at 11.0 µM 96% | [4]; at 33.0 µM 99% | [4]; [16] 95% | [4]; at 50.0 µM 98.8% | [4]; at 100.0 µM 99% | [5]; at 11.0 µM 97% | [5]; at 33.0 µM 99% | [5]; [16] 96% | [5]; at 50.0 µM 99.6% | [5]; at 100.0 µM 100% | [6]; at 11.0 µM 90% | [6]; at 33.0 µM 99% | [6]; at 100.0 µM 99% | [7]; [16] 95% | [7]; at 50.0 µM 98.9% | [8]; at 11.0 µM 84% | [8]; at 33.0 µM 98% | [8]; at 100.0 µM 99% | [9]; [16] 94% | [9]; at 50.0 µM 96.5% | [10]; at 11.0 µM 81% | [10]; at 33.0 µM 98% | [10]; [16] 95% | [10]; at 50.0 µM 99% | [10]; at 100.0 µM 99% | [11]; at 11.0 µM 77% | [11]; at 33.0 µM 100% | [11]; at 100.0 µM 99% | [12]; at 11.0 µM 86% | [12]; at 33.0 µM 99% | [12]; at 100.0 µM 99% | [13]; at 11.0 µM 96% | [13]; at 33.0 µM 99% | [13]; at 100.0 µM 99% | [14]; [16] 94% | [14]; at 50.0 µM 99.5%
